From PubChem BioAssay
CD11b adhes inh = inhibitors of CD11b/CD18 adhesion to fibrinogen, primary screen, K562 cells, luminescence; ATPlite luminescence; Mn2+ added to activate the integrin; AID 1497, 2009; Integrin beta-2 (Homo sapiens) + Integrin alpha-M (Homo sapiens), P05107+P11215; inhibition, % at 10 µM; 0.54% of 93,000 active;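 active means primary inhibition of 50% or more at 10 µM, then 40% or more on retest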
Target sequence (P05107 whole entry, looked up, other chains not shown): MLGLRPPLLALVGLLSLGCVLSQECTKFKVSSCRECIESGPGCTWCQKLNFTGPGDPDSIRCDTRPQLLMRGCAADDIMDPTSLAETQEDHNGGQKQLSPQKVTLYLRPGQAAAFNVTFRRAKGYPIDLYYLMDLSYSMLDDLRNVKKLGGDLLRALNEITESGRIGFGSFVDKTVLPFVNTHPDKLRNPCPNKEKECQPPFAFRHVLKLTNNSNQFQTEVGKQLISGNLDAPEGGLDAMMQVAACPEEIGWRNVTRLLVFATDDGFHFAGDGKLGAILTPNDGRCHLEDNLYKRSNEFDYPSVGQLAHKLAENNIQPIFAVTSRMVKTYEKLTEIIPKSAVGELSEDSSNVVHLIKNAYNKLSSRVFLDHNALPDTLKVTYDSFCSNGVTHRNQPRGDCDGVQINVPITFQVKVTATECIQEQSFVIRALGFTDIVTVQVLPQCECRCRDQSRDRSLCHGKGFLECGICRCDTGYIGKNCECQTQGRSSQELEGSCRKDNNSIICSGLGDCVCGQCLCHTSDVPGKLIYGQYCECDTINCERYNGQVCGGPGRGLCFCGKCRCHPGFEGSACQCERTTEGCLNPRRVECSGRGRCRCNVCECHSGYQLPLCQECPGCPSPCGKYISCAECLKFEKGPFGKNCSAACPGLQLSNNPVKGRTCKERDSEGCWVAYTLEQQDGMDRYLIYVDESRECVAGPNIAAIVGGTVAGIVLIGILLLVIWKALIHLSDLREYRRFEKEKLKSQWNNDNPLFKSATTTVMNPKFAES
CD11b adhes enh = enhancers of CD11b/CD18 adhesion to fibrinogen, primary screen, K562 cells, luminescence; 0.07% of 93,000 active; activation, % at 10 µM; ATPlite luminescence; Integrin beta-2 (Homo sapiens) + Integrin alpha-M (Homo sapiens), P05107+P11215;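 active means 10 µM primary screen giving 50% or more activity, confirmed by 40% or more on retest at that dose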
CYP2C9 inhib = blockers of cytochrome P450 2C9 activity – biochemical, luminescence, ADME assay, primary screen; inhibition, % at 5 µM; CYP2C9 Supersomes, luciferin-H conversion; 20% of 96,000 active; P11712;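 active means blocking of liver enzyme CYP2C9 beyond about 50% at 5 µM, limit read from the data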
CYP2C19 act = human CYP2C19 activators, primary screen, biochemical, luminescence; Cytochrome P450 2C19 (Homo sapiens), P33261; recombinant CYP2C19, luciferin-H EGE luminescence; active compounds read high; 0 = fully inhibited enzyme, 1 = untreated enzyme; activation factor at 5 µM; 96,000 tested, under 10 active; AID 1025, 2008;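 active means activation factor of at least 2 at 5 µM in the primary screen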;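 further: 0 = wells with 2.5 mM tranylcypromine and 1 = vehicle-only wells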
CYP2C19 inhib = blockers of cytochrome P450 2C19 activity – biochemical, luminescence, ADME assay, primary screen; AID 778, 2007; P33261; 21% of 96,000 active; inhibition, % at 5 µM; CYP2C19 Supersomes, luciferin-H EGE luminescence, 30 min;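 active means CYP2C19 inhibition above a set limit at 5 µM in the primary screen, cut at about 50% in these data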;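 further: plate controls were negative control wells for no effect and 2.5 mM tranylcypromine positive control for full effect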
CYP2C9 act = human CYP2C9 activators, primary screen, biochemical, luminescence; recombinant CYP2C9, luciferin-H conversion; active compounds read high; factor 1 = untreated enzyme, 0 = blocked; activation factor at 5 µM; 1.4% of 96,000 active; AID 1024, 2008;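 active means activation factor of 2 or more for CYP2C9 at a 5 µM dose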;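 further: 0 = sulfaphenazole-blocked wells and 1 = vehicle-only wells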
Numbers without * were called inactive; nt = no result shown. The list is not random: actives were taken first. Their share in the collection is about 28%.

SMILES	CD11b adhes inh	CD11b adhes enh	CYP2C9 inhib	CYP2C19 act	CYP2C19 inhib	CYP2C9 act
O=C1c2ccccc2CN1CCNS(=O)(=O)c1ccc2ccccc2c1	2	8	-154	0.7	30	2.5*
CC(C)C(=O)Nc1nnn(C)n1	-3	-4	-1	1	0	1
CCCn1nnc(NC(=O)c2ccc(Cl)cc2Cl)n1	-20	3	-24	0.1	89*	1.2
CCn1c2c(c3cc(Cl)ccc31)CCCC2=O	7	-3	0	0.9	5	1
COc1ccc(S(=O)(=O)N2CCC(C(=O)Nc3cccc(Cl)c3)CC2)cc1OC	-6	-2	-9	0.5	53*	1.1
CC(C)c1ccc(C2CC(=O)c3cnc(N4CCc5ccccc5C4)nc3C2)cc1 (configuration not stated)	-1	-3	13	0.7	34	0.9
CN(C)S(=O)(=O)c1ccc(C(=O)OCC(=O)NC(=O)NCc2ccccc2)cc1	28	-6	-11	1.2	-17	1.1
CCOC(=O)Cc1csc(NC(=O)COc2ccccc2)n1	-27	6	55*	0.7	28	0.5
O=C(COc1ccc(Cl)cc1Cl)NCCCCc1ccccc1	nt	nt	19	0.5	46	0.8
CC(=O)COc1ccc2c3c(c(=O)oc2c1C)CCCCC3	-6	4	15	0.2	83*	0.9
CN1CCN(CC(=O)Nc2ccc(Cl)cc2Cl)CC1	12	2	-2	0.5	50	1
O=C(CSc1nc(-c2ccccc2)nn1C(=O)c1ccccc1)Nc1cccc([N+](=O)[O-])c1	nt	nt	68*	0.6	42	0.3
O=C(NC1=NCCS1)c1sc2ccccc2c1Cl	-21	-3	-14	0.8	20	1.1
CCC(=O)N1CCN(c2ccccc2NC(=O)COc2cc(C)ccc2C(C)C)CC1	-4	-3	96*	0.1	93*	0
Cc1nnc(NC(=O)CCCN2C(=O)c3ccccc3C2=O)s1	-5	-5	10	0.9	9	0.9
COC(=O)C1=C(NC(=O)CCCCl)CCS1	1	-2	nt	nt	nt	nt
CCN(CC)S(=O)(=O)c1cccc(C(=O)OCC(=O)N2CC(=O)Nc3ccccc32)c1	2	-2	66*	0.7	34	0.3
CO/N=C/NC(=O)N1OC[C@@H]2COc3ccc4ccccc4c3[C@@H]21	-4	1	9	0.4	57*	0.9
COc1ccc(NC(=S)Nc2ncccc2C)c(OC)c1	-1	5	14	0.2	76*	0.9
CCC(CC)C(=O)Nc1cc(OC)c(OC)cc1C(=O)O	-11	2	-8	1.2	-16	1.1
COC(=O)c1cc2c(s1)-c1ccccc1OC2	-5	2	6	0.4	65*	0.9
CC(C)OCCCNc1ncnc2c1[nH]c1ccccc12	84*	-9	35	0.6	45	0.6
CC(OC(=O)CCCN1C(=O)c2ccccc2C1=O)C(=O)Nc1ncc(Cl)cc1Cl (configuration not stated)	-1	0	26	0.8	20	0.7
Cn1c(N)c(C(=O)CCl)c(=O)n(C)c1=O	4	-4	-6	1.1	-9	1.1
CS(=O)(=O)N(Cc1ccc(C(=O)Nc2ccccc2Sc2ccccc2)cc1)c1ccccc1	-9	-5	39	1	4	0.6
